# Source: PubChem BioAssay
# The source made the active and inactive calls. No rule for the calls is given here.
# Target: Pantothenate synthetase (Mycobacterium tuberculosis (strain ATCC 25618 / H37Rv)) (UniProt P9WIL5)
# Assay: Coupled enzyme confirmation of inhibitors against recombinant Mtb PanC (AID 375);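 also: 0% = full reaction with vehicle and 100% = no enzyme background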
# Details: coupled enzyme assay; at 10 µM, stronger effect = higher value
# Pantothenate synthetase (Mycobacterium tuberculosis (strain ATCC 25618 / H37Rv)), sequence (P9WIL5 whole entry, looked up): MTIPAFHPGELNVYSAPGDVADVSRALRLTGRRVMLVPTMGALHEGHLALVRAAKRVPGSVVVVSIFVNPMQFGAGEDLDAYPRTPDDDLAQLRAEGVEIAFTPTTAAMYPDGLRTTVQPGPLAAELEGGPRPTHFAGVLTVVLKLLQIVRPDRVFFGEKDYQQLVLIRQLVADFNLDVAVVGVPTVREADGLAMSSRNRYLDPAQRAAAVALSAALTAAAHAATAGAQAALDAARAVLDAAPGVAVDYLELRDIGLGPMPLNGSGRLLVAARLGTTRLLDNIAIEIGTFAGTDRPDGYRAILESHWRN
row,SMILES,inhibition
1,O=C(C1CC1)N1CCc2cc(S(=O)(=O)N(CCO)Cc3ccccc3)ccc21,0% (inactive)
2,CCOCCCNC(=O)CN1CCN(Cc2ccccc2C)C1=O,5% (inactive)
3,O=C(CP(=O)(CO)CO)c1ccc(Cl)cc1,0% (inactive)
4,C(/CCc1ccccc1)=N\n1cnnc1,8% (inactive)
5,CC(CCc1ccccc1)NC(=O)c1ccc(Br)o1 (stereo not given),0% (inactive)
